# Data as given in PubChem BioAssay (NCI).
# About 83,000 compounds went through this panel and 20% of them were active in at least one assay; those are over-represented in the sample as a whole.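 Interpretation: 100, growth as untreated; towards 0, rising growth inhibition; 0, no net growth; 0 to -100, cell death. Compounds scoring below 10 were considered active.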 Values without a mark were called inactive. Active and inactive are the calls of the source.
# Experiments:
# Assay in all cases: NCI-60 one-dose screen, 48 h (100 = growth as untreated, 0 = no growth, -100 = all killed)
# Conditions in all cases: 10 µM unless noted
# SR leukemia = tested on: SR leukemia
# RPMI-8226 leukemia = tested on: RPMI-8226 leukemia
# OVCAR-8 ovarian = tested on: OVCAR-8 ovarian
# OVCAR-5 ovarian = tested on: OVCAR-5 ovarian
# OVCAR-4 ovarian = tested on: OVCAR-4 ovarian
# SK-OV-3 ovarian = tested on: SK-OV-3 ovarian
# IGROV1 ovarian = tested on: IGROV1 ovarian
# OVCAR-3 ovarian = tested on: OVCAR-3 ovarian
# HS 578T breast = tested on: HS 578T breast
# NCI/ADR-RES ovarian = tested on: NCI/ADR-RES ovarian
# T-47D breast = tested on: T-47D breast
# MDA-MB-435 melanoma = tested on: MDA-MB-435 melanoma
# SW-620 colon = tested on: SW-620 colon
# MCF7 breast = tested on: MCF7 breast
# HCT-116 colon = tested on: HCT-116 colon
# HCC-2998 colon = tested on: HCC-2998 colon
# KM12 colon = tested on: KM12 colon
# BT-549 breast = tested on: BT-549 breast
SMILES,growth (SR leukemia),growth (RPMI-8226 leukemia),growth (OVCAR-8 ovarian),growth (OVCAR-5 ovarian),growth (OVCAR-4 ovarian),growth (SK-OV-3 ovarian),growth (IGROV1 ovarian),growth (OVCAR-3 ovarian),growth (HS 578T breast),growth (NCI/ADR-RES ovarian),growth (T-47D breast),growth (MDA-MB-435 melanoma),growth (SW-620 colon),growth (MCF7 breast),growth (HCT-116 colon),growth (HCC-2998 colon),growth (KM12 colon),growth (BT-549 breast)
N#CC1=C(/N=C/c2ccccc2)Oc2c(ccc3ccccc23)C1c1ccccc1 (stereo unspecified),19.2%,11%,12.5%,28.8%,62.7%,23.8%,25.1%,-2.72% (active),18.5%,1.37% (active),49.8%,-42.1% (active),23.9%,14.6%,8.77% (active),-12.2% (active),19.2%,–
Cc1ccc(-c2cc(-c3ccccc3C)[nH]c(=O)c2C#N)s1,118%,97.5%,95.5%,93.4%,85.1%,111%,80.4%,94.5%,82.8%,96.8%,86.5%,94.9%,95.6%,89%,91.8%,111%,95.3%,79.4%
CC/C=C\C[C@H](O)C/C=C1/C(=O)C=C[C@@H]1C/C=C\CCCCO,-5.23% (active),-12.9% (active),-27.5% (active),39.2%,49.7%,83.2%,15.5%,2.43% (active),75.6%,9.46% (active),21.6%,-5.88% (active),-12.4% (active),13.3%,-64.6% (active),6.24% (active),-16.1% (active),-8.67% (active)
Cc1ccc(C(=O)C2=C(O)C(=O)N(Cc3cccnc3)C2c2ccccc2F)o1 (stereo unspecified),97.3%,105%,92.6%,101%,106%,94.5%,68.2%,97.4%,102%,98.9%,95.2%,102%,103%,98.3%,–,94.3%,106%,99.2%
O=C(c1ccc(Nc2nccc(NCCCCNc3ccnc4cc(Cl)ccc34)n2)cc1)N1CCCCC1,-27.3% (active),8.24% (active),23%,91.9%,49%,97.7%,46.5%,36.6%,65%,89%,-33.2% (active),-67.6% (active),2.09% (active),4.09% (active),-18.6% (active),-11.2% (active),54.2%,–
CN1CCN(CC(=O)Nc2nc(-c3cccc(NS(=O)(=O)c4cccc5c(N(C)C)cccc45)c3)cs2)CC1,11.5%,24.2%,87.9%,86.6%,61.2%,93.1%,86.6%,74.4%,75%,87.3%,64.3%,68.4%,62.6%,49.9%,–,53.6%,71.4%,97.1%
C=C1C(=O)O[C@H]2[C@H]1CC/C(COC(=O)C(=O)c1cn(C)c3ccc(OC)cc13)=C\CC[C@@]1(C)O[C@@H]21,2.42% (active),-37.5% (active),-9.07% (active),-18.9% (active),20.3%,-11.6% (active),-67.7% (active),-72.1% (active),3.23% (active),7.43% (active),-55.3% (active),-79.2% (active),-63.6% (active),-34.8% (active),–,-65.3% (active),-65% (active),-79.1% (active)
O=Cc1c[nH]c2ccc(-c3csc4ccccc34)cc12,6.86% (active),27.8%,27.6%,86.3%,94.2%,49.4%,20.5%,23.8%,40.4%,12.3%,70.7%,-17.5% (active),15.6%,40.2%,–,13.4%,2.08% (active),38.5%
Cc1occc1-c1n[nH]c(=S)n1N1C(=O)CSC1=S,102%,93.8%,101%,99.6%,107%,106%,102%,103%,101%,101%,104%,99.5%,94.8%,94.4%,105%,112%,99%,108%
N#CC1=C(c2ccc(Br)cc2)NC(SCC(=O)c2ccc(Br)cc2)NC1=O (stereo unspecified),101%,107%,103%,101%,101%,110%,114%,102%,97%,107%,92.8%,103%,101%,101%,–,106%,101%,99.1%
Cc1cccc(-c2nc(N(C)c3ccc4ncsc4c3)c3ccccc3n2)n1,17.3%,50.1%,91.2%,108%,85.7%,96.6%,68.9%,62.6%,–,58.5%,60.6%,-3.29% (active),57.9%,45%,65.2%,84.2%,55.4%,87.1%
COc1cc2c(cc1-c1c(C)noc1C)ncc1nc(C3CCCCC3)n(C3CCC(OC(F)F)CC3)c12 (stereo unspecified),16.7%,4.9% (active),40.5%,63.5%,40.3%,-2.64% (active),50.9%,27.8%,–,30%,-0.67% (active),41.6%,58.3%,15.1%,24.8%,42.7%,39.2%,51.5%
COc1cccc(-c2nn(-c3ccccc3)cc2-c2ccnc(NCCCNC(=O)c3cccc(C(F)(F)F)c3)c2)c1,-29% (active),9.33% (active),22.4%,71.6%,31.3%,28.3%,58.8%,41.4%,–,22.6%,-19.6% (active),24.6%,33.2%,18.1%,10.6%,21.7%,23%,1.62% (active)
CC(=O)N1N=C(c2ccc(Nc3nc(Nc4ccc(F)cc4)nc(Nc4ccc(F)cc4)n3)cc2)CC1c1cccc([N+](=O)[O-])c1 (stereo unspecified),22.4%,19.8%,91.6%,75.5%,47.8%,110%,76.9%,235%,–,67.2%,80.3%,111%,96.9%,88.3%,92.9%,54%,104%,102%
COC(=O)[C@]12CC[C@@H](C)[C@H](C)[C@@H]1C1=CC[C@@H]3[C@@]4(C)C(C=O)=C[C@@](C)(COS(C)(=O)=O)[C@@H]4C(=O)C[C@@]3(C)[C@]1(C)CC2,24.9%,23.4%,44.6%,67.1%,37.7%,66.4%,52.1%,31.4%,62.3%,–,33%,62.3%,35.9%,18.3%,–,43.4%,23.1%,42.9%
Cc1cc(NCc2cc(Nc3ccnc4cc(Cl)ccc34)ccc2F)nc(N2CCN(C)CC2)n1,-14.4% (active),-23.9% (active),12.1%,9.47% (active),18.7%,29.5%,8.72% (active),-17.4% (active),-7.51% (active),–,-42.4% (active),-96.7% (active),0.137% (active),1.13% (active),0.262% (active),-35.2% (active),14.4%,28.2%
Cc1ccc(-n2c(-c3ccccc3)c(-c3ccccc3)c3c(SCC(=O)n4[nH]c(N)cc4=O)ncnc32)cc1,103%,81.9%,83.2%,101%,96%,79.5%,79.8%,91.9%,106%,–,76.6%,106%,90.3%,86.7%,78.2%,113%,98.1%,99%
